Source: PMC7862700, “An all-to-all approach to the identification of sequence-specific readers for epigenetic DNA modifications on cytosine”

Key:
Test in all cases: DAPPL (digital affinity profiling via proximity ligation, sequencing); 10 mM Tris-HCl pH 7.5, 50 mM NaCl, 1 mM DTT, 4% glycerol, room temperature, 30 min; GST-TFs on glutathione beads, 16-mer random dsDNA library, 0.1% formaldehyde crosslink after washing; high values mean tight binding
Details in all cases: protein: recombinant; tags: N-terminal GST; dsDNA, one strand shown
FLI1 = target: T1, FLI1 (Homo sapiens, UniProt Q01543 1-452)
T1 sequence: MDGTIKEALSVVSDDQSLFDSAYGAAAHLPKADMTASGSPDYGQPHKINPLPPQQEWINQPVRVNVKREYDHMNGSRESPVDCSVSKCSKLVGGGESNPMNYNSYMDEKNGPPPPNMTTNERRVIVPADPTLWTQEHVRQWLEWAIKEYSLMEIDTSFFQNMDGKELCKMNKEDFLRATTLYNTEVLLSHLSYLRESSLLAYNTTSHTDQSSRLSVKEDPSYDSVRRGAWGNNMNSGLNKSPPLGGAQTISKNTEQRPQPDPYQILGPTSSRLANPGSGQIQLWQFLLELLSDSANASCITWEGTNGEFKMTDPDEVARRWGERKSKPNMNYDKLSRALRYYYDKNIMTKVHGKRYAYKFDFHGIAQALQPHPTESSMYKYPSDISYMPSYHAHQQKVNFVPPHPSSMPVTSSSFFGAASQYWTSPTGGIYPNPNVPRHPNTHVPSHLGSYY
Summary of the method: (§1)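 Human transcription factors were made in yeast as GST fusions, captured on glutathione beads and barcoded with DNA. With a tag-only sample included, the pool was incubated with 200 nmole of a random double-stranded 16-mer DNA library in Tris/NaCl/DTT/glycerol buffer at room temperature for 30 min, then crosslinked with 0.1% formaldehyde after washing, ligated by proximity, amplified and sequenced. For binding signal, each hexamer's read frequency for a factor is divided by its frequency for the tag-only sample.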

GABPA = target: T2, GABPA (Homo sapiens, UniProt Q06546 1-454)
T2 sequence: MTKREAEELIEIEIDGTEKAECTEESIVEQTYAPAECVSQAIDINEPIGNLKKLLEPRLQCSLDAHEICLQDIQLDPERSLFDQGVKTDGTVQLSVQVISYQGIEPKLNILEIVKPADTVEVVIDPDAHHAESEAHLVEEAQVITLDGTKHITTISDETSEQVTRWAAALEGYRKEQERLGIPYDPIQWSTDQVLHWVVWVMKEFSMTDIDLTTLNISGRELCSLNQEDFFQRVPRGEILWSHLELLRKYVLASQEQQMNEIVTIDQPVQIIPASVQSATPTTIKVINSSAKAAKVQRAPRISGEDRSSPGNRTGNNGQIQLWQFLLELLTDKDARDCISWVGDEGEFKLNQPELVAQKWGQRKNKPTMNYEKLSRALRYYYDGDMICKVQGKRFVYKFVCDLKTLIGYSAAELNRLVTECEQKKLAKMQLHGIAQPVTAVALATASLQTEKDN
Summary of the method: as §1

EHF = target: T3, EHF (Homo sapiens, UniProt Q9NZC4 1-300)
T3 sequence: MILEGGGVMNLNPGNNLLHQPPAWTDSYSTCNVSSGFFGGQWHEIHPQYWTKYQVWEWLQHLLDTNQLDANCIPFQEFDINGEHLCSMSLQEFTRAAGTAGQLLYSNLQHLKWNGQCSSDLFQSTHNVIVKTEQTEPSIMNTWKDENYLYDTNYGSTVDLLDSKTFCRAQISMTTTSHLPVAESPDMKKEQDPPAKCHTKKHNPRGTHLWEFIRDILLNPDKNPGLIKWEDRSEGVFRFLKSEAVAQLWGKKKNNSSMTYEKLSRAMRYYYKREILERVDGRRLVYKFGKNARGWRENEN
Summary of the method: as §1

ERF = target: T4, ERF (Homo sapiens, UniProt P50548 1-548)
T4 sequence: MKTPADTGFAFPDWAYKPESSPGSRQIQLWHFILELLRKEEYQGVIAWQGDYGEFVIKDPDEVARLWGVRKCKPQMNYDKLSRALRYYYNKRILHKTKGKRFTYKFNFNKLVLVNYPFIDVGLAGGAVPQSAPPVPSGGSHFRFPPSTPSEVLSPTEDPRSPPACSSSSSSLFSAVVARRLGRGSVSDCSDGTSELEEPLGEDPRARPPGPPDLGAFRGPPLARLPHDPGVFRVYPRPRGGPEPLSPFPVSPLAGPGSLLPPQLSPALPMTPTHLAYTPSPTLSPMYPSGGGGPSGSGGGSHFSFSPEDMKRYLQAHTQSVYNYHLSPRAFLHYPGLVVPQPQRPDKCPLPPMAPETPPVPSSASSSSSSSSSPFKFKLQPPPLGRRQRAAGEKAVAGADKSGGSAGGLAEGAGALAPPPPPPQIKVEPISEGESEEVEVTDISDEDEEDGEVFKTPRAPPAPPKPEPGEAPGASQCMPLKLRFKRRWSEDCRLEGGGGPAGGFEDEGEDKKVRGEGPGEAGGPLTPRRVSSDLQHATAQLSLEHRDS
Summary of the method: as §1

ELK1 = target: T5, ELK1 (Homo sapiens, UniProt P19419 1-428)
T5 sequence: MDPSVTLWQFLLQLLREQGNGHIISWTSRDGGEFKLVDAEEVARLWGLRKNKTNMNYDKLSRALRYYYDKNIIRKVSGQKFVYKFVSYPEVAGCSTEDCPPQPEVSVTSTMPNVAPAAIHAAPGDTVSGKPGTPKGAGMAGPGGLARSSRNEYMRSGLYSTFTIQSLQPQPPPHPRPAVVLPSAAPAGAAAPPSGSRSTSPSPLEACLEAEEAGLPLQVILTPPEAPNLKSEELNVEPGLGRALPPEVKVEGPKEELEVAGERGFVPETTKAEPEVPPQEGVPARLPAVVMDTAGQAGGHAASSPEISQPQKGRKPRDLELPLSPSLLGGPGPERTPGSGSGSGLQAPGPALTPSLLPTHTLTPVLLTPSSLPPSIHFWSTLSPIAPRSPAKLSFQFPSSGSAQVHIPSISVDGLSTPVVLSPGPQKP
Summary of the method: as §1

ELF1 = ELF1 (Homo sapiens, UniProt P32519 1-619)
Sequence of ELF1 (P32519 whole entry): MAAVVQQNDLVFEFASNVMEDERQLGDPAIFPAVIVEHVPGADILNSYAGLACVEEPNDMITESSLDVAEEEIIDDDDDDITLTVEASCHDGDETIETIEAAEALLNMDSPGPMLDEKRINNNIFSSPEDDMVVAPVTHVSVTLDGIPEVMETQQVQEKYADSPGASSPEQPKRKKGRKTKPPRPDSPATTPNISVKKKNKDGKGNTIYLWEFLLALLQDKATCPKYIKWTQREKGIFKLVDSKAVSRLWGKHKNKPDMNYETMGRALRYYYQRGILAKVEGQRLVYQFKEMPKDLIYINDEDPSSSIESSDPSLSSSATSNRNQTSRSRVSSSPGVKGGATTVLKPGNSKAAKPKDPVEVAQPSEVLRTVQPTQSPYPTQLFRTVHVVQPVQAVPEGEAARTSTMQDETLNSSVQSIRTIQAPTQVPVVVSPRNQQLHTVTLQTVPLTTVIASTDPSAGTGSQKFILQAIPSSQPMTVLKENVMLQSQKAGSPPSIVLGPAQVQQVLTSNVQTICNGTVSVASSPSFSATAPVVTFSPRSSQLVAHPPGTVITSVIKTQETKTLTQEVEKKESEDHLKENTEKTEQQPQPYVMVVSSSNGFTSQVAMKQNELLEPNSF
Summary of the method: as §1

ELK3 = target: T6, ELK3 (Homo sapiens, UniProt P41970 1-407)
T6 sequence: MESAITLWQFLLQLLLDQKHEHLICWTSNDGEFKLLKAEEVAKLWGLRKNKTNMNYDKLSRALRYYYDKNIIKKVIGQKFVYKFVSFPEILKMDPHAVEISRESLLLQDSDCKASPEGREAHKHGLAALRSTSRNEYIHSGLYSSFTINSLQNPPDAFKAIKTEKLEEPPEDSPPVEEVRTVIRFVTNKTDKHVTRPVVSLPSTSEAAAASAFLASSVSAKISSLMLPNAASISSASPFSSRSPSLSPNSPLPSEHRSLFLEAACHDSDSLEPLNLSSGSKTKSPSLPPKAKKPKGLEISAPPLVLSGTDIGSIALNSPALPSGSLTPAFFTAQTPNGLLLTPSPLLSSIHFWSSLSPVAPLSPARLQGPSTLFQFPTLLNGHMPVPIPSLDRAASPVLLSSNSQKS
Summary of the method: as §1

ETV1 = ETV1 (Homo sapiens, UniProt P50549 1-477)
Sequence of ETV1 (P50549 whole entry): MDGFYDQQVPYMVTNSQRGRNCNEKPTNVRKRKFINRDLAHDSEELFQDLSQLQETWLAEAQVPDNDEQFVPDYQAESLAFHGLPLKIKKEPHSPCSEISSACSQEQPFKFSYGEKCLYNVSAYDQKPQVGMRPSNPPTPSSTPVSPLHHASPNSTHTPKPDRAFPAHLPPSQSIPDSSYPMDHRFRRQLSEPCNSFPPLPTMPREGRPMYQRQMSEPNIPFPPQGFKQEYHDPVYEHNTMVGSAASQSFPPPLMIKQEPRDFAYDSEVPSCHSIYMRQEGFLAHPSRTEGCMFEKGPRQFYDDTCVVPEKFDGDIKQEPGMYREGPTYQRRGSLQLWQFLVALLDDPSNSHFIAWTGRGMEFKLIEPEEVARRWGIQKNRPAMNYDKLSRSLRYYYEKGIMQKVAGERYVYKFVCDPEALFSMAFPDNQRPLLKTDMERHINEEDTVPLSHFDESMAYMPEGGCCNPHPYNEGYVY
Summary of the method: as §1

ETV3L = target: T7, ETV3L (Homo sapiens, UniProt Q6ZN32 1-361)
T7 sequence: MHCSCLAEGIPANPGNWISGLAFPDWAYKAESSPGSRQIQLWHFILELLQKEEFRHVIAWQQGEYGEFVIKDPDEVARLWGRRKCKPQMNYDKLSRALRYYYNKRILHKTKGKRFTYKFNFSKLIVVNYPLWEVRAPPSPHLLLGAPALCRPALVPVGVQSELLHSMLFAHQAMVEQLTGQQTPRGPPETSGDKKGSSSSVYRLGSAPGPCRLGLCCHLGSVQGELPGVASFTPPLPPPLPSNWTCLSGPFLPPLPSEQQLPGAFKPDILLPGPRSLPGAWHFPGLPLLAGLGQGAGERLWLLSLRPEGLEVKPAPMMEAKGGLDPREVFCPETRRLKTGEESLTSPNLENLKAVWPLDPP
Summary of the method: as §1

ETS2 = target: T8, ETS2 (Homo sapiens, UniProt P15036 1-469)
T8 sequence: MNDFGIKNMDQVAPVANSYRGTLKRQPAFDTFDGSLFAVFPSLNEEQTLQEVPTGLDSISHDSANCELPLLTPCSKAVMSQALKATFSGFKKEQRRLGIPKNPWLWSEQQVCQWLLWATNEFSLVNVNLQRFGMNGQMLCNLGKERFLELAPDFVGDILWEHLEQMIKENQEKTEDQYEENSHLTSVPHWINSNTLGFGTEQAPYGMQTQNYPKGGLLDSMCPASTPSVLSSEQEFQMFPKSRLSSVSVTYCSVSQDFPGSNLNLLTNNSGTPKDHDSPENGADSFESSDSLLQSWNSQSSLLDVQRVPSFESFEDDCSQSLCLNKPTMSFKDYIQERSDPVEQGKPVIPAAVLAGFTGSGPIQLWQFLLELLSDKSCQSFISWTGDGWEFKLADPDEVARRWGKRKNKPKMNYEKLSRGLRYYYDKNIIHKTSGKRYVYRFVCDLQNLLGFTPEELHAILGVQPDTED
Summary of the method: as §1

ETV3 = target: T9, ETV3 (Homo sapiens, UniProt P41162-2 1-143)
T9 sequence: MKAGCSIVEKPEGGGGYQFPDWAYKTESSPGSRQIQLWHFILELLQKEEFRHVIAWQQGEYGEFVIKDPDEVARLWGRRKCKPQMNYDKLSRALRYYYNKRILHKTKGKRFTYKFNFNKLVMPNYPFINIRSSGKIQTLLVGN
Summary of the method: as §1

CATTGG was tested, and the binding signal (FLI1) was 1.05 fold enrichment (6-mer frequency, TF over GST control), the binding signal (GABPA) was 1 fold enrichment (6-mer frequency, TF over GST control) and the binding signal (EHF) was 1 fold enrichment (6-mer frequency, TF over GST control). The binding signal (ERF) was 1.05 fold enrichment (6-mer frequency, TF over GST control).
In the case of CGCACA, the binding signal (FLI1) is reported as 1.01 fold enrichment (6-mer frequency, TF over GST control), the binding signal (ELK1) is reported as 1.08 fold enrichment (6-mer frequency, TF over GST control) and the binding signal (ELF1) is reported as 1.05 fold enrichment (6-mer frequency, TF over GST control). For the same sequence, the binding signal (EHF) was 1.03 fold enrichment (6-mer frequency, TF over GST control), the binding signal (ELK3) was 1.02 fold enrichment (6-mer frequency, TF over GST control) and the binding signal (ETV1) was 1.01 fold enrichment (6-mer frequency, TF over GST control). The binding signal (ERF) was 1.07 fold enrichment (6-mer frequency, TF over GST control), the binding signal (ETV3L) was 1.04 fold enrichment (6-mer frequency, TF over GST control) and the binding signal (ETS2) was 1.04 fold enrichment (6-mer frequency, TF over GST control). The binding signal (ETV3) was 1.03 fold enrichment (6-mer frequency, TF over GST control).
